PubChem BioAssay AID977607 (Broad Institute, 2014)
The campaign covered roughly 1,500 compounds. About 460 (31%) were called active. Roughly 1% stayed inconclusive and do not appear here.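 How the source made its calls: active means curve reaches 40% activation over neutral controls at an AC40 no higher than the top valid tested concentration; inconclusive means no clear call, values can overlap the other calls; inactive means signal moving opposite to the expected increase, and the rest.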 Not all results are given here. Results with a measured potency or affinity are listed apart.

experiment: GLuc-reported insulin release enhancers, glucose-stimulated beta cells – cell-based, INS-1E, Gaussia luciferase, luminescence, cherry-pick, set 2, dose response (AID 977607); conditions: INS-1E GLuc insulin secretion reporter, 2-3 h, active compounds read high; at 35 µM, 100% = signal doubled over neutral wells unless noted;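 further: 0% = median of the plate neutral control wells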

Max activation, inactive:
CCOc1ccc(C(=O)NCC(=O)OCCN2C(=O)c3ccccc3C2=O)cc1OCC -25.4% [at 0.135 µM, 100% = signal doubled over neutral wells]
O=S(=O)(NCC1CCCO1)c1ccc(Cl)nc1 (stereo unspecified) -19.6% [at 3.8 µM, 100% = signal doubled over neutral wells]
Cc1noc(C)c1S(=O)(=O)NC(=O)C1(C)CCN1C(=O)C1(c2ccc(Cl)cc2)CCC1 (stereo unspecified) -18.9% [at 0.135 µM, 100% = signal doubled over neutral wells]
CC1(C(=O)N2CCCCC2)CCN1C(=O)C1(c2ccccc2)CC1 (stereo unspecified) -16.5% [at 0.046 µM, 100% = signal doubled over neutral wells]
CCCCNC(=O)C1(C)CCN1C(=O)c1cc2ccccc2s1 (stereo unspecified) -22.6% [at 3.8 µM, 100% = signal doubled over neutral wells]
CCSc1ncnc2c(C#N)c3n(c12)CCCCC3 -11.2% [at 0.005 µM, 100% = signal doubled over neutral wells]
Cc1cc(=O)[nH]c2c1c(C)nn2C1CCCC1 -15.7% [at 1.2 µM, 100% = signal doubled over neutral wells]
CCCCOc1ccc(-c2nnn(CC(=O)c3c[nH]c4ccccc34)n2)cc1 -22.5%
CCN1CCN(c2ccc(S(=O)(=O)N3CCCCC3)cc2NC(=O)c2cc3ccccc3o2)CC1 -44.3%
Cc1cccc(C)c1NC(=O)C1c2ccccc2Oc2ccccc21 22.9%
CCCCOC(=O)c1cc(-c2ccc(/C=N/n3cnnc3)o2)ccc1Cl 9.8% [at 1.2 µM, 100% = signal doubled over neutral wells]
O=C(CNC(=O)c1ccco1)N/N=C/c1ccc(C(=O)O)cc1 52.9% [at 11 µM, 100% = signal doubled over neutral wells]
CC(C)Oc1ccc(C(=O)CCN2CCOCC2)cc1 -16%
O=C(CCN1CCOCC1)c1ccc(N2CCCCC2)cc1 -35% [at 3.8 µM, 100% = signal doubled over neutral wells]
CC(=O)NC1C(=O)N(CCN2CCOCC2)c2ccc(Br)cc21 (stereo unspecified) -15.1% [at 3.8 µM, 100% = signal doubled over neutral wells]
O=C(c1ccc2c(c1)OCO2)N1CCc2ccccc2C1 14.5%
CC1(c2ccc(OC(F)F)cc2)NC(=O)N(CC(=O)Nc2cccc(S(N)(=O)=O)c2)C1=O (stereo unspecified) -16.7%
C=CCN(CC=C)S(=O)(=O)c1ccc(C(=O)Nc2sc3c(c2C(N)=O)CCCCC3)cc1 -33.8% [at 3.8 µM, 100% = signal doubled over neutral wells]
C[C@H](O)[C@@H]1CN2CCc3ccc(-c4ccc5c(c4)OCO5)cc3[C@@H]2C[C@@H]1N(C)C(=O)c1cccc(Cl)c1 18.9% [at 0.42 µM, 100% = signal doubled over neutral wells]
CC(C(=O)N1CCC(C(N)=O)CC1)N(c1ccc(Oc2ccccc2)cc1)S(C)(=O)=O (stereo unspecified) 28.2% [at 0.42 µM, 100% = signal doubled over neutral wells]
COc1ccc(CCNC(=O)CCc2ccccc2)cc1OC -19.6% [at 0.42 µM, 100% = signal doubled over neutral wells]
COc1ccc(CCNC(=O)CCc2ccccc2O)cc1OC -17.8% [at 0.005 µM, 100% = signal doubled over neutral wells]
CC(=O)NCCNC(=O)CNC(=O)c1ccc(Cl)cc1 -16.4% [at 0.0016 µM, 100% = signal doubled over neutral wells]
CCNc1nc(NC(C)CC)nc(ON=C(C)C)n1 (stereo unspecified) 31.8%
COCCN(CCOC)Cc1cc(=O)oc2cc(C)c(C)cc12 -22.4% [at 0.046 µM, 100% = signal doubled over neutral wells]
COc1cccc2cc(-c3cc(=O)oc4cc(C)c(O)cc34)oc12 15.9% [at 3.8 µM, 100% = signal doubled over neutral wells]
O=C(NCCN1CCN(C(=O)c2ccccc2Cl)CC1)C(=O)NCc1ccccc1 23.3% [at 0.005 µM, 100% = signal doubled over neutral wells]
CC(O)c1nc2ccc(Cc3ccc4nc(C(C)O)[nH]c4c3)cc2[nH]1 (stereo unspecified) -15% [at 0.0016 µM, 100% = signal doubled over neutral wells]
CCNc1nc(NC(C)C)nc(N(C)C#N)n1 18.9%
COc1ccc(/C=N/NC(=O)c2cc(-c3ccc4c(c3)OCO4)n[nH]2)cc1OC 26.5% [at 3.8 µM, 100% = signal doubled over neutral wells]
O=C(NN=C1CCCC1)c1cc(-c2ccccc2)n[nH]1 -11.9% [at 1.2 µM, 100% = signal doubled over neutral wells]
